# Assay results published in PubChem BioAssay.
# Where “and” joins values, the source holds several entries; their conditions need not be identical. Equal values may be shown once. Calls of active or inactive are those of the source. Unless noted, no stated cut-off is given here; in the data, active means parasite load remaining mostly below about 12% (no sharp cut-off); inactive means mostly above about 10%.
# Columns and labels:
# [1] = liver-stage malaria parasite growth inhibition, primary screen, cell-based, HepG2, luciferase luminescence, HepG2 viability (AID 624349);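 further: 100% = mean of DMSO negative control wells on the same plate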; conditions: P. berghei liver stage in HepG2, luciferase luminescence, concentration not given here; parasite load remaining: stronger effect = lower value; viability: measured here: HepG2 viability without parasites
# [2] = sensitizers of A549 cells to miR-34 induction, primary screen, imaging, A549 dox-inducible miR-34, nuclei and caspase counts (AID 1347080;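 active means compounds whose cell count with miR-34 switched on is under 0.7 times the count with it off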); conditions: A549 miR-34 inducible, Hoechst nuclei count, 48 h
# [3] = inhibitors of Cryptococcus chitosan production, flow cytometry, Cibacron Brilliant Red staining (AID 1347148; call rule not given here;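 further: compound exposure lasted three days at 37 degrees C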); conditions: Cryptococcus neoformans chitosan, stronger effect = lower value; at 10 µM unless noted
# [4] = stronger effect = lower value, cell number ratio, induced over uninduced
# [5] = measured here: relative caspase fold change +Dox/-Dox
# [6] = measured here: total cells with miR-34 induction, stronger effect = lower value
# [7] = measured here: total cells without miR-34 induction
smiles,measurement,setting,value
Nc1ncnc2c1ncn2C1O[C@H](CO)[C@@H](O)[C@@H]1O (some centres undefined),parasite load remaining,[1],68.6% (inactive)
same,viability,[1],95.5%
same,fold change,[2]; [4],0.85 (inactive)
same,fold change,[2]; [5],1.24
same,cell count,[2]; [6],7580
same,cell count,[2]; [7],8920
CCOC(=O)Oc1c(OC)cc(C(=O)O[C@@H]2C[C@@H]3CN4CCc5c([nH]c6cc(OC)ccc56)[C@H]4C[C@@H]3[C@H](C(=O)OC)[C@H]2OC)cc1OC,parasite load remaining,[1],-14.9% (active)
same,viability,[1],98.5%
same,fold change,[2]; [4],0.795 (inactive)
same,fold change,[2]; [5],2.41
same,cell count,[2]; [6],6440
same,cell count,[2]; [7],8100
CCC1OC(=O)[C@H](C)C(=O)[C@H](C)[C@@H](OC2O[C@H](C)C[C@H](N(C)C)[C@H]2O)[C@](C)(OC)C[C@@H](C)C(=O)[C@H](C)[C@H]2N(CCCCn3cnc(-c4cccnc4)c3)C(=O)OC12C (some centres undefined),parasite load remaining,[1],141% (inactive) and 312% (inactive)
same,viability,[1],91.8% and 96.9%
same,fold change,[2]; [4],0.904 (inactive)
same,fold change,[2]; [5],2.11
same,cell count,[2]; [6],11200
same,cell count,[2]; [7],12400
CCCCC[C@@H](O)/C=C/[C@H]1[C@@H]2C/C(=C/CCCC(=O)O)O[C@@H]2C[C@@H]1O,fold fluorescence,[3],4.1 (inactive)
CC[C@H]1/C=C(\C)C[C@@H](C)C[C@@H](OC)[C@@H]2O[C@](O)(C(=O)C(=O)N3CCCC[C@@H]3C(=O)O[C@@H](/C(C)=C/[C@H]3CC[C@H](O)[C@@H](OC)C3)[C@@H](C)[C@H](O)CC1=O)[C@@H](C)C[C@H]2OC,fold fluorescence,[3],13.8 [at 63.1 µM] (inactive)
CCCCC[C@@H](O)/C=C/[C@H]1[C@H](CC(=O)CCCCC(=O)O)[C@H](O)C[C@@H]1O,fold fluorescence,[3],4.59 (inactive)
C=C1CC[C@@H](O)C/C1=C/C=C1\CCC[C@]2(C)[C@@H]1CC[C@H]2[C@@H](C)CC[C@H](O)C(C)(C)O,fold fluorescence,[3],6.63 (inactive)
Oc1cccc(-c2nc(N3CCOCC3)c3sccc3n2)c1,parasite load remaining,[1],50.9% (inactive)
same,viability,[1],83.2%
same,fold change,[2]; [4],0.851 (inactive)
same,fold change,[2]; [5],0.61
same,cell count,[2]; [6],2340
same,cell count,[2]; [7],2750
CCOC(=O)C1=C(C)NC(=S)N[C@H]1c1cccc(O)c1,fold fluorescence,[3],3.63 [at 171 µM] (inactive)
CCCCCCCCCCCCCCC[C@H](O)[C@@H](CO)NC(C)=O,fold fluorescence,[3],4.64 (inactive)
CCCCC(C)(C)[C@@H](O)/C=C/[C@H]1[C@H](C/C=C\CCCC(=O)O)C(=O)C[C@@H]1O,fold fluorescence,[3],4.79 (inactive)
CCCCC/C=C\C[C@H](O)/C=C/C=C/C=C\[C@H](O)CCCC(=O)O,fold fluorescence,[3],3.97 [at 1 µM] (inactive)
CCC(C)N1CCC2(CC1)N=c1c(c3c4c5c(C)c(O)c3c(O)c1=NC(=O)/C(C)=C/C=C/[C@H](C)[C@H](O)[C@@H](C)[C@@H](O)[C@@H](C)[C@H](OC(C)=O)[C@H](C)[C@@H](OC)/C=C/O[C@@](C)(O5)C4=O)N2 (some centres undefined),parasite load remaining,[1],81.4% (inactive)
same,viability,[1],74.8%
same,fold change,[2]; [4],0.966 (inactive)
same,fold change,[2]; [5],0.766
same,cell count,[2]; [6],8510
same,cell count,[2]; [7],8810
CC(=O)OCC(=O)[C@@]1(O)CC[C@H]2[C@@H]3CCC4=CC(=O)CC[C@]4(C)C3(F)C(=O)C[C@@]21C (some centres undefined),parasite load remaining,[1],49% (inactive)
same,viability,[1],46.2%
same,fold change,[2]; [4],0.875 (inactive)
same,fold change,[2]; [5],1.05
same,cell count,[2]; [6],6080
same,cell count,[2]; [7],6960
C[C@H]1CNCCN1S(=O)(=O)c1cccc2cnccc12,fold fluorescence,[3],3.94 [at 171.6 µM] (inactive)
COc1c2ccoc2nc2c(OC)c(OC[C@@H](O)C(C)(C)O)ccc12,parasite load remaining,[1],153% (inactive)
same,viability,[1],90.5%
same,fold change,[2]; [4],0.816 (inactive)
same,fold change,[2]; [5],1.39
same,cell count,[2]; [6],8040
same,cell count,[2]; [7],9850
OC[C@@H]1NC[C@H](O)[C@H](O)[C@H]1O,fold fluorescence,[3],8.15 [at 306.4 µM] (inactive)
CC(=O)[C@@H]1[C@@H](C#N)C[C@@H]2[C@H]3CC=C4C[C@H](O)CC[C@@]4(C)[C@@H]3CC[C@]21C,fold fluorescence,[3],3.64 [at 146.4 µM] (inactive)
COc1cc2c(cc1OC)-c1[nH]nc(Nc3cccc(F)c3)c1C2,parasite load remaining,[1],37% (inactive)
same,viability,[1],81.5%
same,fold change,[2]; [4],1.05 (inactive)
same,fold change,[2]; [5],1.72
same,cell count,[2]; [6],1160
same,cell count,[2]; [7],1100
CC(C)=CCC(O)C1=CC(=O)c2c(O)ccc(O)c2C1=O (centres undefined),fold fluorescence,[3],6.4 [at 173.4 µM] (inactive)
CNS(=O)(=O)c1ccc(NC(=O)c2ccccc2C(=O)O)cc1 (tested in a mixture with another compound),parasite load remaining,[1],59.7% (inactive)
same,viability,[1],106%
same,fold change,[2]; [4],0.903 (inactive)
same,fold change,[2]; [5],3.2
same,cell count,[2]; [6],11500
same,cell count,[2]; [7],12700
CO[C@H]1CC(O[C@@H]2/C(C)=C/C[C@@H]3C[C@@H](C[C@]4(CC[C@H](C)[C@@H](C5CCCCC5)O4)O3)OC(=O)[C@@H]3C=C(C)/C(=N/O)[C@H]4OC/C(=C\C=C\[C@@H]2C)[C@]43O)O[C@@H](C)C1O (some centres undefined),parasite load remaining,[1],170% (inactive) and 47% (inactive)
same,viability,[1],86.8% and 106%
same,fold change,[2]; [4],0.877 (inactive)
same,fold change,[2]; [5],3.74
same,cell count,[2]; [6],9710
same,cell count,[2]; [7],11100
CC[C@@]1([C@@H]2O[C@@H]([C@H]3O[C@@](O)(CO)[C@H](C)C[C@@H]3C)C[C@@H]2C)CC[C@H]([C@]2(C)CCC3(C[C@H](O)[C@@H](C)[C@@H]([C@@H](C)[C@@H](OC)[C@H](C)C(=O)O)O3)O2)O1 (some centres undefined),fold fluorescence,[3],4.7 [at 72.2 µM] (inactive)
CC(=O)N[C@@H]1[C@@H](O[C@H](C)C(=O)O)[C@H](O)[C@@H](CO)O[C@@H]1O,parasite load remaining,[1],112% (inactive)
same,viability,[1],105%
same,fold change,[2]; [4],0.861 (inactive)
same,fold change,[2]; [5],1.06
same,cell count,[2]; [6],8610
same,cell count,[2]; [7],10000
CCCCCCCCCCCCCC[C@H](F)C(=O)O,fold fluorescence,[3],6.01 (inactive)
CC(C)(CO)C(O)C(=O)NCCC(=O)O (centres undefined),parasite load remaining,[1],190% (inactive)
same,viability,[1],105%
same,fold change,[2]; [4],0.839 (inactive)
same,fold change,[2]; [5],0.783
same,cell count,[2]; [6],8190
same,cell count,[2]; [7],9770
CCC(=O)O[C@H]1CCC2C3CCc4cc(O)ccc4C3CC[C@@]21C (some centres undefined),parasite load remaining,[1],105% (inactive) and 44.5% (inactive)
same,viability,[1],66.4% and 92.8%
same,fold change,[2]; [4],0.912 (inactive)
same,fold change,[2]; [5],2.49
same,cell count,[2]; [6],10500
same,cell count,[2]; [7],11500
COC(C)(C)CCC[C@H](C)C/C=C/C(C)=C/C(=O)O,fold fluorescence,[3],5.1 (inactive)
c1ccc2c3c([nH]c2c1)[C@H]1C2CCC([C@@H]4CCCN[C@H]24)N1CC3 (some centres undefined),parasite load remaining,[1],89.2% (inactive)
same,viability,[1],93.6%
same,fold change,[2]; [4],0.865 (inactive)
same,fold change,[2]; [5],1.3
same,cell count,[2]; [6],7540
same,cell count,[2]; [7],8710
